In PubChem BioAssay (NCI):
The panel holds about 79,000 compounds, 15% with a hit somewhere; the sample as a whole holds those more often. Calls of active or inactive are those of the source. No stated cut-off is given here; in the data, active means growth inhibition above about 70%; inactive means the rest.

Key:
[1] = NCI Yeast Anticancer Drug Screen. Data for the rad52 strain (AID 147);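 further: 0% = growth of vehicle-treated control cultures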; conditions: S. cerevisiae rad52 mutant growth inhibition, hits give high values
In short: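 Measured: yeast growth inhibition. System: strain with a defined DNA damage repair alteration. Reference: vehicle-treated control cultures.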

[2] = NCI Yeast Anticancer Drug Screen. Data for the wt1 strain (AID 149);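 further: 0% = growth of vehicle-treated wt1 cultures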; conditions: S. cerevisiae wt1 strain (SPY 50644) growth inhibition, hits give high values
In short: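 Vehicle-normalised growth inhibition; strain wt1; compound exposure.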

[3] = NCI Yeast Anticancer Drug Screen. Data for the rad50EPP+ strain (AID 151);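 further: 0% = growth of vehicle-treated control cultures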; conditions: S. cerevisiae rad50 mutant strain, hits give high values
In short: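 One strain with a rad50 alteration (rad50EPP+) was compound-treated, its growth then compared to that of vehicle controls.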

[4] = NCI Yeast Anticancer Drug Screen. Data for the mgt1 strain (AID 153); conditions: S. cerevisiae mgt1 mutant growth inhibition, hits give high values
In short: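 After exposure of the mgt1 yeast mutant to compound, growth was measured and reported as inhibition compared with vehicle controls.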

[5] = NCI Yeast Anticancer Drug Screen. Data for the rad50 strain (AID 155);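 further: 0% = growth of vehicle-only cultures of the same strain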; conditions: S. cerevisiae rad50 strain growth inhibition, hits give high values
In short: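 A DNA repair-deficient yeast mutant serves as the test organism; compound-induced growth inhibition is calculated against vehicle-treated cells.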

[6] = NCI Yeast Anticancer Drug Screen. Data for the mec2-1 strain (AID 157); conditions: S. cerevisiae mec2-1 strain, hits give high values
In short: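 Test agents were screened against the mec2-1 yeast strain, with defined DNA repair or cell cycle alteration. Growth was scored as inhibition against vehicle-only controls.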

[7] = NCI Yeast Anticancer Drug Screen. Data for the rad14 strain (AID 159);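 further: 0% = growth of vehicle-treated control cultures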; conditions: S. cerevisiae rad14 strain growth inhibition, hits give high values
In short: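 Vehicle-treated cultures served as the baseline for growth inhibition of a DNA repair-mutant yeast strain exposed to each compound.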

[8] = NCI Yeast Anticancer Drug Screen. Data for the sgs1 mgt1 strain (AID 161);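 further: 0% = growth of cultures given vehicle only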; conditions: S. cerevisiae sgs1 mgt1 strain, hits give high values
In short: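 Mutant yeast exposed to compound; growth scored against vehicle-only wells.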

[9] = NCI Yeast Anticancer Drug Screen. Data for the CLN2oe strain (AID 163);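 further: 0% = growth of vehicle-only control cultures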; conditions: S. cerevisiae CLN2oe strain, hits give high values
In short: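 Here, growth inhibition in a cell-cycle-altered yeast strain after compound exposure was quantified against vehicle control growth.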

[10] = NCI Yeast Anticancer Drug Screen. Data for the cln2 rad14 strain (AID 165);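 further: 0% = growth equal to vehicle treated cultures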; conditions: S. cerevisiae cln2 rad14 strain, hits give high values
In short: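 Growth of compound-exposed yeast (cln2 rad14 genotype) measured and expressed as inhibition relative to vehicle.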

[11] = NCI Yeast Anticancer Drug Screen. Data for the bub3 strain (AID 167); conditions: S. cerevisiae bub3 mutant strain, hits give high values
In short: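 Inhibition values come from growth of compound-treated mutant yeast normalised to vehicle-treated controls.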

[12] = NCI Yeast Anticancer Drug Screen. Data for the wt2 strain (AID 169);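 further: 0% = growth of vehicle-treated yeast cultures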; conditions: S. cerevisiae wt2 strain growth inhibition, hits give high values
In short: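 Genetically defined yeast strains from a DNA-repair/cell-cycle panel were used. Compound-exposed yeast growth was measured, and the inhibition was calculated relative to vehicle treatment.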

[13] = NCI Yeast Anticancer Drug Screen. Data for the mlh1 strain (AID 171);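 further: 0% = growth of vehicle-treated control cultures of the same strain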; conditions: S. cerevisiae mlh1 strain growth inhibition, hits give high values
In short: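 Here the genetically defined yeast mutant is grown with each compound, and the extent to which its growth falls below that of vehicle-exposed cells is reported.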

[14] = NCI Yeast Anticancer Drug Screen. Data for the sgs1 strain (AID 173);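 further: 0% = growth of vehicle-only control cultures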; conditions: S. cerevisiae sgs1 mutant, hits give high values
In short: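 Relative growth inhibition, referenced to vehicle, was determined in a yeast strain with a defined alteration affecting DNA damage repair or cell cycle control after compound exposure.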

[15] = NCI Yeast Anticancer Drug Screen. Data for the mlh1 rad18 strain (AID 175); conditions: S. cerevisiae mlh1 rad18 strain growth inhibition, hits give high values
In short: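 In this whole-cell yeast screen, a strain with altered DNA damage repair is challenged with compound, and its growth is measured against matched vehicle-treated controls.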

[16] = NCI Yeast Anticancer Drug Screen. Data for the rad18 strain (AID 177); conditions: S. cerevisiae rad18 mutant growth inhibition, hits give high values
In short: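 Screen uses a yeast strain with a defined lesion in DNA damage repair; compound effect is read as loss of growth compared to untreated vehicle cultures.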

[17] = at 5.0 µM (retest, dose inferred, filed as 0.5)
[18] = at 50.0 µM (retest, dose inferred, filed as 5.0)

Measured: growth inhibition

Nc1cc2ccccc2cc1N
inactive: [1]; at 1.2 µM -47% | [1]; at 3.7 µM -35% | [1]; at 11.0 µM -41% | [1]; at 33.0 µM -39% | [1]; at 100.0 µM 25% | [2]; at 1.2 µM -28% | [2]; at 3.7 µM -14% | [2]; at 11.0 µM -17% | [2]; at 33.0 µM 3% | [2]; at 100.0 µM 20% | [3]; at 1.2 µM -37% | [3]; at 3.7 µM -13% | [3]; at 11.0 µM 40% | [3]; at 33.0 µM 59% | [4]; at 1.2 µM -30% | [4]; at 3.7 µM -42% | [4]; at 11.0 µM -33% | [4]; at 33.0 µM -23% | [4]; at 100.0 µM -18% | [5]; at 1.2 µM -33% | [5]; at 3.7 µM -23% | [5]; [17] 14% | [5]; at 11.0 µM -26% | [5]; at 33.0 µM 12% | [5]; [18] 17% | [5]; at 100.0 µM 63% | [6]; at 1.2 µM -41% | [6]; at 3.7 µM -45% | [6]; [17] 4% | [6]; at 11.0 µM -46% | [6]; at 33.0 µM -35% | [6]; [18] 15% | [6]; at 100.0 µM -15% | [7]; at 1.2 µM -15% | [7]; at 3.7 µM -17% | [7]; at 11.0 µM -13% | [7]; at 33.0 µM -16% | [7]; at 100.0 µM 6% | [8]; [17] 19% | [8]; [18] 26% | [9]; at 1.2 µM 10% | [9]; at 3.7 µM 4% | [9]; at 11.0 µM 4% | [9]; at 33.0 µM 23% | [9]; at 100.0 µM 45% | [10]; [17] 21% | [11]; at 1.2 µM -35% | [11]; at 3.7 µM -36% | [11]; [17] 25% | [11]; at 11.0 µM -30% | [11]; at 33.0 µM -38% | [11]; at 100.0 µM 24% | [12]; at 1.2 µM -18% | [12]; at 3.7 µM -18% | [12]; at 11.0 µM -25% | [12]; at 33.0 µM -34% | [12]; at 100.0 µM -28% | [13]; at 1.2 µM -22% | [13]; at 3.7 µM -22% | [13]; at 11.0 µM -18% | [13]; at 33.0 µM -11% | [13]; at 100.0 µM 16% | [14]; at 1.2 µM 13% | [14]; at 3.7 µM 20% | [14]; at 11.0 µM 16% | [14]; at 33.0 µM 33% | [14]; at 100.0 µM 63% | [15]; [17] 6% | [15]; [18] 40% | [16]; at 1.2 µM -22% | [16]; at 3.7 µM -26% | [16]; at 11.0 µM -16% | [16]; at 33.0 µM -1% | [16]; at 100.0 µM 46%
active: [3]; at 100.0 µM 76% | [5]; at 50.0 µM 89.3% | [6]; at 50.0 µM 91.5% | [8]; at 50.0 µM 88.7% | [10]; [18] 70% | [10]; at 50.0 µM 90.1% | [11]; [18] 95% | [11]; at 50.0 µM 90.5% | [15]; at 50.0 µM 90.8%

CC(=O)CC(c1ccccc1)c1c(O)c2ccccc2oc1=O (stereo not drawn)
active: [1]; at 100.0 µM 75% | [4]; at 100.0 µM 83% | [5]; [17] 70% | [5]; [18] 95% | [5]; at 100.0 µM 76% | [6]; [18] 97% | [8]; [18] 89% | [9]; at 100.0 µM 70% | [10]; [18] 90% | [11]; [18] 86% | [11]; at 100.0 µM 79%
inactive: [1]; at 1.2 µM 5% | [1]; at 3.7 µM -1% | [1]; at 11.0 µM -4% | [1]; at 33.0 µM 16% | [2]; at 1.2 µM -10% | [2]; at 3.7 µM -10% | [2]; at 11.0 µM -12% | [2]; at 33.0 µM 10% | [2]; at 100.0 µM 64% | [3]; at 1.2 µM 15% | [3]; at 3.7 µM 4% | [3]; at 11.0 µM -3% | [3]; at 33.0 µM -4% | [3]; at 100.0 µM -16% | [4]; at 1.2 µM 13% | [4]; at 3.7 µM 4% | [4]; at 11.0 µM 14% | [4]; at 33.0 µM 44% | [5]; at 1.2 µM 6% | [5]; at 3.7 µM 5% | [5]; at 11.0 µM 6% | [5]; at 33.0 µM 20% | [5]; at 50.0 µM 46.8% | [6]; at 1.2 µM -9% | [6]; at 3.7 µM -9% | [6]; [17] 61% | [6]; at 11.0 µM -4% | [6]; at 33.0 µM 12% | [6]; at 50.0 µM 31.5% | [6]; at 100.0 µM 67% | [7]; at 1.2 µM -4% | [7]; at 3.7 µM 0% | [7]; at 11.0 µM -8% | [7]; at 33.0 µM 19% | [7]; at 100.0 µM 68% | [8]; [17] -1% | [8]; at 50.0 µM 55.4% | [9]; at 1.2 µM 17% | [9]; at 3.7 µM 22% | [9]; at 11.0 µM 6% | [9]; at 33.0 µM 39% | [10]; [17] 22% | [10]; at 50.0 µM 54.6% | [11]; at 1.2 µM 11% | [11]; at 3.7 µM 13% | [11]; [17] 29% | [11]; at 11.0 µM 14% | [11]; at 33.0 µM 45% | [11]; at 50.0 µM 62.1%
